Common to all, as to assay: NCI-60 one-dose screen, 48 h (100 = growth as untreated, 0 = no growth, -100 = all killed)
One assay has as its system SK-MEL-2 melanoma. Conditions: 10 µM.
A further assay relates to EKVX NSCLC. The settings on record: 10 µM.
The test system of another assay is SN12C renal. The settings on record: 10 µM.
The test system of the next assay is TK-10 renal. Conditions: 10 µM unless noted.
Another assay has as its system ACHN renal. Conditions: 10 µM.
A further assay deals with A498 renal. The settings on record: 10 µM.
The next assay has as its system CCRF-CEM leukemia. Conditions: 10 µM.
Another assay deals with MOLT-4 leukemia. The settings on record: 10 µM.
Another assay concerns SR leukemia. The settings on record: 10 µM.
In the next assay the test system is RPMI-8226 leukemia. Conditions: 10 µM.
A further assay deals with OVCAR-8 ovarian. Conditions: 10 µM.
The next assay concerns OVCAR-5 ovarian. Conditions: 10 µM.
Another assay relates to OVCAR-4 ovarian. Conditions: 10 µM.
The test system of another assay is SK-OV-3 ovarian. Conditions: 10 µM.
The subject of another assay is IGROV1 ovarian. The settings on record: 10 µM.
The test system of the next assay is OVCAR-3 ovarian. Conditions: 10 µM.
The subject of the next assay is HS 578T breast. The settings on record: 10 µM.
The test system of another assay is NCI/ADR-RES ovarian. The settings on record: 10 µM.
A further assay has as its system CAKI-1 renal. Conditions: 10 µM.

Drawing on PubChem BioAssay (NCI), this text covers growth for ten compounds.

About 83,000 compounds went through this panel and 20% of them were active in at least one assay; those are over-represented in the sample as a whole.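 Percent growth is the endpoint: 0 to 100 indicates growth inhibition (40 means 60% inhibition), 0 means no net growth, and negative values indicate cell death.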 Unmarked numbers belong to inactive results. Calls of active or inactive are those of the source. How the source made its calls: active means growth percent below 10; inactive means the rest.

As for `COC(=O)C(O)c1ccccc1` (stereo not given), the growth in the assay on SK-MEL-2 melanoma is 103%; with EKVX NSCLC it was 119%; with SN12C renal, 97%; in the assay on TK-10 renal, 106%; with ACHN renal, 100%; in the assay on A498 renal, 132%. Besides, the growth in the assay on CCRF-CEM leukemia is 98.1%; in the assay on MOLT-4 leukemia, 105%; with SR leukemia, 108%; in the assay on RPMI-8226 leukemia, 111%; with OVCAR-8 ovarian it was 108%; with OVCAR-5 ovarian, 97.6%. Also, the growth in the assay with OVCAR-4 ovarian was 113%; in the assay on SK-OV-3 ovarian, 105%; in the assay on IGROV1 ovarian, 123%; with OVCAR-3 ovarian it was 104%; in the assay on HS 578T breast it was 125%; with NCI/ADR-RES ovarian it was 110%.
As for `CCCC(=O)c1cc(C)ccc1OC`, the growth was 103% in the assay with SK-MEL-2 melanoma; 117% in the assay with EKVX NSCLC; 94.5% in the assay on SN12C renal; 104% with TK-10 renal; 103% in the assay on ACHN renal; 104% in the assay with CAKI-1 renal. Also, the growth with A498 renal was 119%; in the assay on CCRF-CEM leukemia, 96.5%; with RPMI-8226 leukemia, 110%; in the assay with OVCAR-8 ovarian, 111%; with OVCAR-5 ovarian, 101%; with OVCAR-4 ovarian it was 106%. The growth is 109% in the assay with SK-OV-3 ovarian; 94.1% in the assay on IGROV1 ovarian; 112% in the assay on OVCAR-3 ovarian; 118% with HS 578T breast; 112% with NCI/ADR-RES ovarian.
Consider `N#CSc1cc(S(N)(=O)=O)ccc1N`, for which the growth in the assay on SK-MEL-2 melanoma is 104%; in the assay on EKVX NSCLC, 115%; with SN12C renal it was 101%; with TK-10 renal, 106%; in the assay on ACHN renal, 112%; in the assay with CAKI-1 renal, 124%. Further, the growth in the assay on A498 renal is 118%; with MOLT-4 leukemia, 84.5%; with SR leukemia, 116%; with RPMI-8226 leukemia it was 109%; in the assay on OVCAR-8 ovarian, 102%; in the assay on OVCAR-5 ovarian, 107%. For the same compound, the growth with OVCAR-4 ovarian is 108%; in the assay with SK-OV-3 ovarian, 108%; with IGROV1 ovarian it was 106%; in the assay with OVCAR-3 ovarian it was 113%; with HS 578T breast, 115%; with NCI/ADR-RES ovarian, 108%.
Turning to `CC(=O)c1cc2c(cc1F)C(C)(C)CCC2(C)C`, the growth is 104% in the assay on SK-MEL-2 melanoma; 111% in the assay with EKVX NSCLC; 98.5% in the assay with SN12C renal; 109% in the assay on TK-10 renal; 91.9% in the assay on ACHN renal; 112% in the assay with CAKI-1 renal. The growth in the assay on CCRF-CEM leukemia is 120%; with MOLT-4 leukemia it was 89.1%; in the assay on SR leukemia, 92.5%; in the assay on OVCAR-8 ovarian, 104%; in the assay with OVCAR-5 ovarian it was 90.1%; in the assay on OVCAR-4 ovarian it was 103%. The growth is 105% with SK-OV-3 ovarian; 101% in the assay with IGROV1 ovarian; 101% in the assay on OVCAR-3 ovarian; 99% in the assay with HS 578T breast; 99.3% in the assay on NCI/ADR-RES ovarian.
As for `COc1ccccc1C1OC2=Nc3cc(C)c(C)cc3NC2C1=O` (stereo not given), the growth in the assay with SK-MEL-2 melanoma was 105%; in the assay on EKVX NSCLC, 83.9%; in the assay on SN12C renal it was 81.2%; in the assay with TK-10 renal, 55.1%; with ACHN renal, 16.5%; in the assay on CAKI-1 renal, 60.3%. In addition, the growth in the assay on CCRF-CEM leukemia was 86.8%; with MOLT-4 leukemia, 97.8%; in the assay on RPMI-8226 leukemia it was 93.5%; with OVCAR-8 ovarian it was 69%; with OVCAR-5 ovarian it was 62.1%; in the assay with OVCAR-4 ovarian, -14.2% (active). The growth in the assay with SK-OV-3 ovarian was 79.6%; with IGROV1 ovarian, 88.7%; in the assay on OVCAR-3 ovarian, 22.4%; in the assay on HS 578T breast it was 39.9%; in the assay with NCI/ADR-RES ovarian, 61.2%.
With `CC(C)NC(=O)OCc1c(COC(=O)NC(C)C)c(-c2ccc(Cl)c(Cl)c2)n2c1SCC2`, the growth with SK-MEL-2 melanoma is 37.8%; in the assay on EKVX NSCLC, 62.4%; in the assay on SN12C renal, 36.4%; with TK-10 renal, 6.38% (active); with ACHN renal, 18.1%; in the assay with CAKI-1 renal, -11.5% (active). Besides, the growth in the assay on CCRF-CEM leukemia was 24.9%; in the assay on MOLT-4 leukemia, 17.1%; with RPMI-8226 leukemia it was 36%; with OVCAR-8 ovarian, 44.7%; with OVCAR-5 ovarian, -15.6% (active); in the assay on OVCAR-4 ovarian, 38.2%. Further, the growth is 21.9% in the assay with SK-OV-3 ovarian; 3.1% (active) in the assay with IGROV1 ovarian; 47.2% with OVCAR-3 ovarian; 36.3% in the assay on HS 578T breast; 38.2% in the assay on NCI/ADR-RES ovarian.
Turning to `Cc1c(C(=O)O)c(=O)n(-c2ccccc2)n1C`, the growth with SK-MEL-2 melanoma was 116%; in the assay on EKVX NSCLC it was 103%; in the assay with SN12C renal, 105%; with TK-10 renal, 123%; with ACHN renal, 109%; in the assay on CAKI-1 renal it was 98.3%. The growth in the assay on CCRF-CEM leukemia was 108%; in the assay with MOLT-4 leukemia it was 113%; with SR leukemia, 123%; with RPMI-8226 leukemia it was 107%; in the assay with OVCAR-8 ovarian, 103%; with OVCAR-5 ovarian it was 110%. Also, the growth in the assay with SK-OV-3 ovarian is 107%; with IGROV1 ovarian, 117%; in the assay with OVCAR-3 ovarian it was 141%; in the assay on NCI/ADR-RES ovarian, 101%.
Take `CC(C)(O)C#CC#CC(C)(C)O`: the growth was 103% in the assay with SK-MEL-2 melanoma; 99.5% with EKVX NSCLC; 109% in the assay on SN12C renal; 95.6% in the assay on TK-10 renal; 98.8% with ACHN renal; 93.6% with A498 renal. For the same compound, the growth was 98.6% with CCRF-CEM leukemia; 90.7% in the assay on MOLT-4 leukemia; 97.9% with SR leukemia; 92.1% in the assay on RPMI-8226 leukemia; 99.2% in the assay with OVCAR-8 ovarian; 97.8% in the assay on OVCAR-5 ovarian. The growth with IGROV1 ovarian is 102%; with HS 578T breast, 100%; in the assay on NCI/ADR-RES ovarian, 96.9%.
As to `Cc1ccc(C)n1-c1ccsc1C(=O)NNC(=O)C(Cl)Cl`, the growth with SK-MEL-2 melanoma was 106%; in the assay with EKVX NSCLC, 92.5%; in the assay on SN12C renal it was 98.6%; in the assay on TK-10 renal, 112%; in the assay with ACHN renal, 104%; with CAKI-1 renal, 93.3%. Also, the growth in the assay on A498 renal is 101%; in the assay on CCRF-CEM leukemia, 85.3%; in the assay with RPMI-8226 leukemia it was 107%; with OVCAR-8 ovarian, 106%; with OVCAR-5 ovarian, 112%; in the assay with OVCAR-4 ovarian, 96.9%. For the same compound, the growth is 95.7% in the assay on SK-OV-3 ovarian; 108% in the assay on IGROV1 ovarian; 107% in the assay on OVCAR-3 ovarian; 100% in the assay with HS 578T breast; 102% in the assay with NCI/ADR-RES ovarian.
As to `CC(O)COc1ccc(-c2ccccc2)cc1` (stereo not given), the growth with SK-MEL-2 melanoma was 108%; in the assay on EKVX NSCLC it was 93.6%; with SN12C renal, 101%; with TK-10 renal it was 106%; with ACHN renal, 103%; in the assay with A498 renal it was 78.7%. Besides, the growth was 95.4% with CCRF-CEM leukemia; 121% with MOLT-4 leukemia; 94.4% with SR leukemia; 97.7% in the assay on RPMI-8226 leukemia; 108% in the assay with OVCAR-8 ovarian; 98.9% in the assay with OVCAR-5 ovarian. Further, the growth is 111% with OVCAR-4 ovarian; 105% with SK-OV-3 ovarian; 115% with IGROV1 ovarian; 108% with OVCAR-3 ovarian; 106% with HS 578T breast; 110% with NCI/ADR-RES ovarian.
